Compounds with a hit are over-represented: about 1.8% of the library has one in this group of screens.
TrxR1 substrate – is turned over as a substrate by rat TrxR1. purified TrxR1 substrate turnover, NADPH consumption readout. Potency, µM (doses to about 114 µM), inactives show at the highest dose activity change, negative = substrate turnover. 390,000 tested, 0.01% active; further: nearly all actives have a fitted effect of over 50% in size
Target sequence (O89049 whole entry, looked up): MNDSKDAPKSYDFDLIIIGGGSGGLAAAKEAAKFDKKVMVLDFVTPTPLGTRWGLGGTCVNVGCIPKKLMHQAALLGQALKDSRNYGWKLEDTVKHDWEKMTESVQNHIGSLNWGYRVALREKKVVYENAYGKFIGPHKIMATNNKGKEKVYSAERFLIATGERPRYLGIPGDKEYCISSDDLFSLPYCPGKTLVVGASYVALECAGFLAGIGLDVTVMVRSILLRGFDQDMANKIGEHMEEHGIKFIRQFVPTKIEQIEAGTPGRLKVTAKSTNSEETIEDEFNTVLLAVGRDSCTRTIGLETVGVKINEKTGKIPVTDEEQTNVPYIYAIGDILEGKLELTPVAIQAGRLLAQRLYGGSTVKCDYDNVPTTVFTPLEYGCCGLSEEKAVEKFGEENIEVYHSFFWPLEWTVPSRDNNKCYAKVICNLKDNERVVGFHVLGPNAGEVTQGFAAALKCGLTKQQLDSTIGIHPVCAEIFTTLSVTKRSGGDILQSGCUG
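Rat TrxR1, dispensed at 90 nM, was prereduced with 400 uM NADPH (final) for 5 min at ~22 deg C, then incubated with compound 15 min before 400 uM selenite. A first-read NADPH fluorescence drop versus no-compound background flagged substrates.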
KAT2A inh – GCN5L2 (KAT2A) acetyltransferase inhibition | AID 504327 | GCN5L2 HAT assay, ThioGlo1 CoA-SH fluorescence | Q92830 | 390,000 tested, 0.21% active | Potency, µM (series often up to 58.9 µM), for inactives: at the highest dose activity change, negative = inhibition, usual class: inhibitors
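Fluorescence readout, Ex340nm/Em540nm: ThioGlo1 (50uM final) reacts with free CoA thiol released as 20nM GCN5L2 acetylates H3(1-25) peptide (75uM) using acetyl-CoA (70uM). Compound and enzyme sat 15 min beforehand; 20 min room-temperature reaction.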
TrxR1 inh – inhibitors of rat thioredoxin reductase 1. O89049. recombinant rTrxR1, NADPH fluorescence consumption, selenite substrate. Potency, µM (series often up to 114 µM), for the others: top-dose activity change, negative = inhibition, usual class: inhibitors. 390,000 tested, 1% active; further: nearly all actives have a fitted effect of over 65% in size
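Rat TrxR1 (90 nM in the dispensed reagent) was pre-reduced with 400 uM NADPH for 5 min at room temperature, then incubated with compound for 15 min. After 400 uM selenite was added, NADPH fluorescence (Ex 340/Em 450 nm) was followed for 8 min.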
VDR inh – blocks the human vitamin D receptor; VDR-SRC2-3 peptide fluorescence polarization, 2 h; 400,000 tested, 0.93% active; Potency, µM, inactives show max response, negative = inhibition, most hits filed as inhibitors; P11473
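Two reagent solutions held at 4 deg C in the dark were dispensed, compounds pinned at 23 nl, and the mixture incubated 2 h at room temperature. Read-out: fluorescence polarization of VDR–SRC2-3 peptide binding.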
The depositor's hits bear a star; ? = inconclusive; nt = no result given; [ ] = dose if it differs, or a comment. The call rests on the fitted dose curve; in most records, active means well fitted curve in the direction sought with a large enough effect; inconclusive means small, poorly fitted or top-dose-only effect, or another doubt; inactive means no such curve, though single readings can be large; an effect the other way counts as inactive or inconclusive. On the % scale 0 is the no-effect control and ±100 the full control effect; potency means the concentration at half of the fitted maximal effect.

SMILES	TrxR1 substrate	KAT2A inh	TrxR1 inh	VDR inh
Cn1c(=O)n(C)c2cc(NC(=O)CCl)ccc21	1%	-1%	50µM*	4%
CCOc1ccccc1C=Nc1ccccc1C(=O)Nc1ccccc1	6%[0.457 µM]	-5%	3%	25µM*
N#Cc1c(C#N)c(O)c2ccccc2c1O	11%	-8%	-10%	28µM*
Cc1cccc[n+]1CCCCCCCCCC[n+]1ccccc1C	10%[57.1 µM]	-6%	16%	16%
CCOC(=O)C(=CNc1ccc(O)c(C(=O)OC)c1)C(=O)OCC	5%[57.1 µM]	nt	2%[57.1 µM]	6%
CCOc1ccc(CC(=O)C2C(=O)CCCC2=O)cc1OCC	3%[57.1 µM]	-15%	28µM*	-16%
CCc1cc(SC#N)cc(CC)c1NC(=O)CCl	-10%	1%	25µM*	?
CCC1=NN(C(=O)c2ccc(Cl)cc2)C(O)(c2ccccc2)C1 (configuration not stated)	-5%	-18%	11%	4%
CCc1ccc(C=O)cc1	-10%	nt	-7%	nt
Oc1c(C(Nc2cccc(C(F)(F)F)c2)c2cccnc2)ccc2cccnc12 (configuration not stated)	-14%	-6%	14µM*	?
CC(=O)c1cccc(NC(=O)c2nc(-c3ccc(C)cc3)n3c2CCCCC3)c1	2%	-1%	15%	4%
CC1(C)CC(=O)C2=C(C1)OC(N)=C(C#N)C21CCC2(CC1)OCCO2	15%	nt	8.9µM*	3%
CCc1ccc(S(=O)(=O)Nc2cc(SCC(=O)O)c(O)c3ccccc23)cc1	-12%	-3%	-12%	?
COC(=O)c1ccc(NCc2c(O)ccc(O)c2Br)cc1Cl	-9%	nt	32µM*	?
CC1(C)S[C@@H]2[C@H](NC(=O)[C@@H](N)c3ccc(O)cc3)C(=O)N2[C@H]1C(=O)O	nt	7%[21.4 µM]	nt	4%
O=C1c2c(O)cccc2C(C2OC(CO)[C@@H](O)[C@H](O)[C@H]2O)c2cc(CO)cc(O)c21 (some centres not stated)	-6%	-21%	-18%[57.1 µM]	7%
Cc1ncc([N+](=O)[O-])n1C[C@H](O)CCl	nt	-6%[21.4 µM]	nt	-5%
COc1ccc(-c2oc3ccccc3c(=O)c2O)cc1OC	nt	32µM*	nt	5%
[O-]/[N+](=C\c1ccco1)c1ccc(Cl)cc1	1%	-10%	10%	35µM*
CCn1cc(CNC(=O)c2cc(-c3ccc(C)cc3)nc3ccc(Br)cc23)c(C)n1	-10%	-11%	-10%	-13%
COc1ccc(-c2cc3c(nn2)-c2ccccc2C3=O)cc1	3%[57.1 µM]	-4%	20%[57.1 µM]	79µM*
CC1CCN(c2ccc(NC(=S)NC(=O)c3ccc(-c4cccc([N+](=O)[O-])c4)o3)cc2)CC1	-4%	?	20µM*	?
COc1ccc2c(c1)OC/C(=C/c1ccc(O)c(O)c1)C2=O	nt	11%	nt	?
c1ccc2[nH]c(CSc3ncnc4c3oc3ccccc34)nc2c1	-5%	40µM*	-2%	-7%
Cc1ccccc1CN1CCNC(=O)C1CC(=O)O (configuration not stated)	5%	-10%	71µM*	-8%
SMILES	TrxR1 substrate	KAT2A inh	TrxR1 inh	VDR inh
CN(C)c1ccc(/C=C2\CCc3cc(N)ccc32)cc1	-9%	nt	-8%	nt
COc1ccc(CCNC(=O)c2cc(-c3ccco3)nc3ccccc23)cc1	36%[57.1 µM]	nt	?	-24%
CCCCC[C@H](O)/C=C/C1C(=O)C=C[C@H]1C/C=C\CCCC(=O)OC (some centres not stated)	2%	nt	?	25µM*
COc1ccc(OC)c(-c2noc(N3CCN(c4cccc(C(F)(F)F)c4)CC3)n2)c1	2%	-13%	22%	5%
Cc1ccc(N2C(=O)C3C4C=CC(CNC(=S)N5CCN(c6cccc(C)c6)C(C)C5)(O4)C3C2=O)cc1 (configuration not stated)	6%	-14%	16µM*	?
N=C(N)c1ccc(N)cc1	7%[57.1 µM]	-3%	14%[57.1 µM]	-7%
Cc1c(N2C(=O)CS/C2=N\N=C\c2ccc(Br)cc2)c(=O)n(-c2ccccc2)n1C	-7%	1.6µM*	-8%	8%
O=c1cc(O)c2ccc(O)cc2o1	29%[57.1 µM]	-2%	10%[57.1 µM]	-6%
COc1ccc(C(=O)CCN(C)C)c2ccccc12	1%	nt	0.4µM*	nt
Cc1cc(C)c2c(=O)n(CC(=O)N3CCC(Cc4ccccc4)CC3)sc2n1	nt	2%	nt	nt
CCn1c(=O)[nH]c2ccccc2c1=O	9%[57.1 µM]	-1%	5%[57.1 µM]	-8%
COc1ccc(/C=C/c2ccccn2)cc1	-9%	nt	-21%	nt
CCOc1cc(N2CCOCC2)c(OCC)cc1NC(=O)Cc1ccccc1OC	4%[57.1 µM]	28µM*	4%[57.1 µM]	-7%
CCCOc1ccc(-c2nc(=S)[nH][nH]2)cc1	7%[57.1 µM]	-10%	-1%[57.1 µM]	89µM*
COc1cc(C(=O)NCCSc2ccccc2)cc(OC)c1OC	8%	-2%	26%	-11%
O=C(CCl)N1CCCC1c1ccc2c(c1)OCCO2 (configuration not stated)	4%	1%	25µM*	?
OC1(c2ccc(Cl)c(C(F)(F)F)c2)CCN(CCCC(c2ccc(F)cc2)c2ccc(F)cc2)CC1	nt	27%	nt	-12%
Clc1ccc(-c2nnnn2-c2ccc(Cl)cc2)cc1	-12%	-2%	-11%	8%
COc1ccccc1-c1nc(NCc2cnc(C)cn2)c2ccccc2n1	nt	-10%	nt	?
CCC/C=C1\CCCOC(C(=O)NCc2ccc(C)o2)(C(F)(F)F)C1 (configuration not stated)	-1%	nt	?	?
O=C(CC1(O)C(=O)N(CCc2ccccc2)c2ccccc21)c1ccco1 (configuration not stated)	13%[57.1 µM]	0%	4%[57.1 µM]	2%
Cc1ccc(NC(=O)CN2C(=O)N/C(=C/c3ccc(C)o3)C2=O)cc1	-7%	?	?	?
CS(=O)(=O)N1CCC2(CCN(C(=O)Nc3cccc(C#N)c3)CC2)CC1	nt	-23%	nt	-5%
COc1ccc(-n2cnc3cc(C(=O)NC4CCCCCC4)ccc32)cc1	-8%[57.1 µM]	-8%	16%[57.1 µM]	22%
C1CCN2C[C@@H]3C[C@@H](CN4CCCC[C@H]34)[C@H]2C1	nt	?	nt	2%
COc1ccc(S(=O)(=O)N2c3ccc(Cl)cc3[C@](O)(c3ccccc3Cl)[C@@H]2C(=O)N2CCC[C@H]2C(N)=O)cc1OC	nt	-4%	nt	-12%
Cc1[nH]c2ccccc2c1/C=C/c1ccnc2ccccc12	-1%	nt	-19%	nt
c1ccc2c(c1)SCc1c-2[nH]c2ccccc12	nt	22µM*	nt	10µM*

Assay outcomes (PubChem)
